Laboratory results as given in PubChem BioAssay AID652105 (National Center for Advancing Translational Sciences (NCATS), 2013).
Hit rate of the full screen: of about 330,000 compounds, about 4,100 (1.2%) were called active. About 2% were inconclusive and are not listed. Rule for the calls: active = max response of -50% or lower; inconclusive = between -30% and -50%; inactive = -30% or higher. The sample as a whole holds a higher share of actives than the screen did.

These molecules were tested against Phosphatidylinositol 5-phosphate 4-kinase type-2 alpha (Homo sapiens) (UniProt P48426) (assay: qHTS for Inhibitors of phosphatidylinositol 5-phosphate 4-kinase (PI5P4K)). Settings: PI5P4Kalpha enzyme, ADP-Glo luminescence, 60 min; active compounds read low.
Phosphatidylinositol 5-phosphate 4-kinase type-2 alpha (Homo sapiens), sequence (P48426 whole entry, looked up): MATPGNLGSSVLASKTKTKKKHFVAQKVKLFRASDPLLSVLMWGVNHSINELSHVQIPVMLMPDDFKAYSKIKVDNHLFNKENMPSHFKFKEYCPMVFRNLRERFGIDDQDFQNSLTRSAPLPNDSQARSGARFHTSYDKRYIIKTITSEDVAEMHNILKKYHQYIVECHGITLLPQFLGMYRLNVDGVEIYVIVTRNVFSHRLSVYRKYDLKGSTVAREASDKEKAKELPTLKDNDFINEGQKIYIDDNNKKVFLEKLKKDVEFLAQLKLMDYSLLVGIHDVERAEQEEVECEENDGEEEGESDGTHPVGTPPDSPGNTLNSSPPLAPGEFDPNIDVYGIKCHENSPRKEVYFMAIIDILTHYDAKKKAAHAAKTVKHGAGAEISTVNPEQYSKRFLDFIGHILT
Outline: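 qHTS, 1536-well: enzyme/substrate mix, compound by pin tool, 5 microM ATP final; RT 60 min; ADP-Glo reagents 1 (45 min) then 2 (30 min); luminescence.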
% is set by controls: 0 for no effect and ±100 for the full control effect.
Note: value at the top dose of about 77 µM.

Max response, active:
Cc1ccc(Nc2nnc(SCC(=O)c3cc4ccccc4o3)s2)cc1C -55.9%
CCc1c(C)[nH]c(=S)c(C#N)c1C -67.1%
CCC(C)Cn1c(O)cc2nn(-c3nc4ccccc4s3)c(=O)c-2c1C (stereo not given) -79.1%
S=c1[nH]nc(NCCc2ccccc2)s1 -73.1%
Cc1cc(NC(=O)Nc2ccccc2[N+](=O)[O-])no1 -55.9%
CCOC(=O)C(Sc1ncc(C#N)c(N)n1)C(C)C (stereo not given) -50.3%
CCOc1ccc(-n2c(O)c(/C=N/Nc3nnc(C)c(=O)[nH]3)c3ccccc3c2=O)cc1 -64%
COc1cc(/C=C2/C(=O)NN(c3ccc(F)cc3)C2=O)cc([N+](=O)[O-])c1O -57.5%
O=c1oc2cc(O)ccc2cc1-c1ccc(F)cc1 -58.1%
O=C1CCCC(O)=C1N=Nc1ccc2ncsc2c1 -66.1%

Max response, inactive:
O=[N+]([O-])c1ccc(N2CCOCC2)cc1 2.48%
O=[N+]([O-])c1ccc(N2CCSCC2)cc1O -3.3%
Cc1ccc(C2=N/C(=C\c3ccc(OS(=O)(=O)c4ccc(C)cc4)cc3)C(=O)O2)cc1 -1.18%
Fc1ccc(COc2ccc(-c3nnco3)cc2)cc1 -2.69%
CC(=O)N1Cc2cc(C(=O)NCc3cccc(F)c3)nc(-c3cccc(C4=CCCC4)c3)c2[C@H]1CCO -1.08%
CCCCNC(=O)CN1C(=O)NC(Cc2ccccc2)(Cc2ccccc2)C1=O 0.277%
CSc1ccc(CN2CCC2(C)C(=O)NCc2ccccc2Br)cc1 (stereo not given) 17.1%
CCC(C(=O)NC(C)(C)C)n1c(-c2ccccc2)nc2ccccc21 (stereo not given) 1.82%
COc1ccc(CC(N)c2csc(NC(=O)Nc3ccc(C(C)C)cc3)n2)cc1 (stereo not given) -8.9%
CC(C)(C)C1C/C(=C/c2ccco2)C(=O)/C(=C/c2ccco2)C1 (stereo not given) -12.4%
O=C(Nc1ccc2ccccc2c1[N+](=O)[O-])c1ccccc1 -2.74%
CS(=O)(=O)c1ccc2nc(NC(=O)c3ccc(Cl)nc3)sc2c1 -8.02%
COc1ccc(-c2coc3c(C(=O)NC(C)C)cccc23)c(C)c1 -1.18%
COc1cc(N2C(=O)CSC2=S)cc(OC)c1OC 0.509%
CCOC(=O)[C@]12CCCC=C1N(CCC1=CCCCC1)C(=O)[C@H](CC(=O)NCCCOC)C2 -1.91%
Cc1ccc(NC(=O)CC2S/C(=N/N=C3\CCCc4ccccc43)NC2=O)cc1 (stereo not given) 27.6%
CCc1nc2c(OCc3ccc(F)c(F)c3)cccn2c1N(C)C(=O)c1ccco1 -3.84%
Cc1cc(NC(=O)CN2CCCC(C)C2)n(-c2nc3ccccc3s2)n1 (stereo not given) 14.1%
COc1ccc(-n2nnnc2-c2nc3ccccc3s2)cc1 11.9%
Cc1cccnc1C(NC(=O)C1CCN(Cc2ccc(Cl)c(Cl)c2)CC1)c1ccc(Cl)cc1 (stereo not given) 13.1%
COc1ccc(N2C(=O)CC(Nc3ccc(F)cc3)C2=O)c([N+](=O)[O-])c1 (stereo not given) -6.93%
COc1ccc(CNc2nc3c(c(=O)[nH]c(=O)n3C)n2Cc2ccccc2)cc1 6.3%
COC(=O)[C@]12CCCCC=C1N(Cc1ccc3c(c1)OCO3)C(=O)[C@H](CC(=O)NCc1cccs1)C2 1.05%
CN(C)c1cccc(NC(=O)c2ccc(-c3ccc(F)c(F)c3)c3ccoc23)c1 2.45%
CCOc1ccc(CCNC(=O)COC(=O)c2ccc(C)c(S(=O)(=O)N3CCOCC3)c2)cc1OCC -2.07%
CN(C)[C@@H]1C(=O)C(C(N)=O)=C(O)[C@@]2(O)C(=O)C3=C(O)c4c(O)ccc(Cl)c4[C@@H](O)[C@H]3C[C@@H]12 -11.8%
COc1ccccc1-c1cc(NC(C)=O)c2ncc(-c3ccc(F)cc3)n2c1 -5.85%
S=C(NCCc1ccccc1)Nc1ccccc1 -4.55%
O=C1NC[C@H](CCCCN2C[C@H](Cc3ccc(O)cc3)N(CC3CCCCC3)C(=O)C2=O)N(CCc2ccccc2)C1=O -0.0714%
O=C(NNC(=S)NCc1ccco1)C(c1ccccc1)c1ccccc1 -8.48%
COc1ccc(-c2cc3ccc(OCc4nn[nH]n4)cc3oc2=O)cc1 -28.7%
CC1(C(=O)NS(=O)(=O)c2ccc(C#N)cc2)CCN1C(=O)CC1CCCC1 (stereo not given) 0.461%
O=C1c2ccccc2-c2ccccc2NC1O (stereo not given) -1.89%
CCCS(=O)(=O)NC(=O)C1(C)CCCN(C(=O)c2cccs2)C1 (stereo not given) 5.25%
CN(C(=O)c1ccccn1)c1nnc(-c2ccccn2)s1 3.64%
O=c1[nH]c2cccnc2n1-c1ccc([N+](=O)[O-])cc1 3.06%
Cc1nn(CC(=O)Nc2ccc3c(c2)OCO3)c(C)c1[N+](=O)[O-] 1.6%
O=C(/C=C/c1ccc2c(c1)OCCO2)c1ccc(O)cc1 -20.1%
O=C(NC1=CC(=O)c2ccccc2C1=O)c1ccccc1 -2.02%
O=C(c1ccc(C(F)(F)F)cc1)N1CCC(=O)N([C@H](COCc2ccccc2)Cc2ccccc2)CC1 5.29%
CC(=O)OC[C@@H]1CN(Cc2ccccc2)C[C@H](n2cnc3c(NCc4ccco4)ncnc32)O1 -7.06%
C[C@H]1CN([C@@H](C)CO)C(=O)c2cc(Br)cnc2O[C@H]1CN(C)S(=O)(=O)c1cccs1 6.03%
CCCOc1ccc(Cn2c(O)cc(=O)[nH]c2=O)cc1 -26.6%
COc1ccc(C2CC(c3ccc([N+](=O)[O-])cc3)=NN2C(C)=O)cc1 (stereo not given) 0.372%
COc1ccc(C(C)(O)c2nc(-c3cc(F)cc(F)c3)cs2)cc1 (stereo not given) 30.3%
